This is a sample that favours compounds with a hit; in the whole collection about 12% have one here.
Pf growth 48h: P. falciparum growth inhibition at 48 hours (one generation); P. falciparum luciferase growth in erythrocytes, 48 h; Potency, µM (highest dose often 28.7 µM), usual class: inhibitors; 5.9% of 310,000 active; AID 504832
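In quantitative HTS format, infected erythrocytes bearing luciferase-reporter parasites were treated for a single generation at 37 C. Luminescence after adding detection reagent served as the growth measure.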
SARS PLP yeast: inhibitors of SARS-CoV papain-like protease in yeast | 0.19% of 330,000 active | S. cerevisiae expressing SARS-CoV PLpro, growth rescue | Potency, µM (titrated, usually from 32.9 µM), hits mostly activators; calls by dose curve; note: nearly all actives have a fitted effect of over 55% in size
Pf growth 96h: P. falciparum growth inhibition at 96 hours; P. falciparum luciferase reporter growth, 96 h; Potency, µM (series often up to 28.7 µM), usual class: inhibitors; 6.9% of 320,000 active
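Readout is luminescence from an integrated firefly luciferase in P. falciparum. Red cells, 2% hematocrit and 0.05% parasitemia final, were cultured with compound through two parasite generations (96 hours) at 37 C, 5% CO2.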
AmpC inh detg: inhibitors of E. coli AmpC beta-lactamase with detergent; 0.041% of 370,000 active; Potency, µM (titrated, usually from 114 µM), most hits filed as inhibitors; P00811; AID 485294; AmpC hydrolysis of nitrocefin, absorbance 480 nm, 0.01% Triton; note: nearly all actives have a fitted effect of over 25% in size
Target sequence (P00811 whole entry, looked up): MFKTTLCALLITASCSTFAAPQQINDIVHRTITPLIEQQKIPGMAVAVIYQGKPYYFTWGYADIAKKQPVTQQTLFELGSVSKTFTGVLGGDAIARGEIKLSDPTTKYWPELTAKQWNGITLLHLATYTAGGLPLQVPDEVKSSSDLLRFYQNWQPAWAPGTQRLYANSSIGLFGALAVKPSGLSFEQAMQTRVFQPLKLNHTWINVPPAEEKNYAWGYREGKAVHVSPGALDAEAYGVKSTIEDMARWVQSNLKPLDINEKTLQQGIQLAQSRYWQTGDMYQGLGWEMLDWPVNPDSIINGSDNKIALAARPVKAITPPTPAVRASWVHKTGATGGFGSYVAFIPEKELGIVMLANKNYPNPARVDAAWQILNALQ
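20 mM phosphate pH 7.0 + 0.01% (detergent screen) or 0.0001% Triton X-100; 5.3 nM AmpC reagent; cpd preinc 15 min RT; nitrocefin (800 uM stock) to start; A480 q20 s × 4 min; Activity was normalised to no-enzyme and no-compound control wells.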
AmpC inh no detg: blocks E. coli AmpC beta-lactamase in detergent-free assay; Potency, µM (doses to about 57.1 µM), usual class: inhibitors; P00811; 0.52% of 330,000 active; AmpC nitrocefin hydrolysis, absorbance 480 nm, 0.0001% Triton; note: nearly all actives have a fitted effect of over 20% in size
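20 mM phosphate pH 7.0 + 0.01% (detergent screen) or 0.0001% Triton X-100; 5.3 nM AmpC reagent; cpd preinc 15 min RT; nitrocefin (800 uM stock) to start; A480 q20 s × 4 min; Activity was normalised to no-enzyme and no-compound control wells.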
Sm TGR inh: S. mansoni TGR enzyme inhibition. 3% of 360,000 active. Potency, µM (top dose mostly 114 µM), hits mostly inhibitors. purified TGR, DTNB reduction, TNB absorbance 405 nm; note: nearly all actives have a fitted effect of over 60% in size
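TGR 20 nM + NADPH 100 uM (dispensed conc.), cpd preinc 15 min RT; start with NADPH (500 uM addition) then DTNB (15 mM addition). Kinetic TNB absorbance, 405 nm filter. Four-parameter Hill fit across titration.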
Large screens that a line does not name were inactive. Unless noted, calls come from the whole dose curve; as a rule, active = well fitted curve in the direction sought with a large enough effect; inconclusive = small, poorly fitted or top-dose-only effect, or another doubt; inactive = no such curve, though single readings can be large; an effect the other way counts as inactive or inconclusive.

O=C1CCCN1CCCNC(=S)Nc1ccc(Cl)cc1Cl	Sm TGR inh 89.1µM
COc1ccc(C)cc1S(=O)(=O)Nc1cc2c3c(c1)C(C)C(=O)N3CCC2 (centres undefined)	Pf growth 48h inconclusive, Pf growth 96h inconclusive
Cc1ccccc1OCC(O)CN1CCN(CC(O)COc2ccccc2C)CC1 (centres undefined)	Pf growth 48h inconclusive, Pf growth 96h 1.5µM
CCOC(=O)c1c(/N=C/c2c(O)n(-c3cccc(C)c3)c(=O)[nH]c2=O)sc2c1CCCC2	Pf growth 96h inconclusive, AmpC inh detg inconclusive, Sm TGR inh 89.1µM
COc1ccc(CN(Cc2ccco2)c2cnc(S(C)(=O)=O)nc2C(=O)Nc2ccc(F)cc2)cc1	none (no result: Pf growth 48h, SARS PLP yeast, Pf growth 96h, AmpC inh no detg)
Cc1ccc2c(c1)c(=O)c(C(=O)c1ccncc1)cn2CC(=O)Nc1c(C)cccc1C	none (no result: Pf growth 48h, SARS PLP yeast, Pf growth 96h, AmpC inh no detg)
COc1cccc(-c2ncc3ccccc3c2COC(=O)c2cccc(Br)c2)c1	Pf growth 48h inconclusive, Pf growth 96h 4.65µM
COc1ccccc1NC(=O)c1cc(S(=O)(=O)NCc2ccccc2)ccc1F	Pf growth 48h inconclusive, Pf growth 96h 5.22µM
CCOc1ccc(NC(=O)CCn2cccn2)cc1	none (no result: Pf growth 48h, SARS PLP yeast, Pf growth 96h, AmpC inh no detg)
CCS(=O)(=O)Nc1cccc(C2=NN(S(=O)(=O)c3ccc(F)cc3)C(c3cccs3)C2)c1 (centres undefined)	Pf growth 48h inconclusive, Pf growth 96h 8.28µM, AmpC inh detg inconclusive
O=C(N/N=C/c1cccc(C(F)(F)F)c1)c1cc2c(s1)-c1ccccc1CC2	AmpC inh no detg 0.16µM
COC(=O)c1scc(C#N)c1N/N=C(\C#N)S(=O)(=O)c1ccc(Cl)cc1	Sm TGR inh 31.6µM
CCCC(=O)Nc1c(C)n[nH]c1C	Pf growth 96h 0.59µM
O=C(/C=C/c1cccs1)N1CCC2(CC1)Oc1ccc(Cl)cc1C(=O)C21CC(c2cccnc2)=NO1 (centres undefined)	Pf growth 48h 13µM, Pf growth 96h 12µM
O=C(COc1cccc2ccccc12)N1c2ccccc2CCc2ccccc21	Pf growth 48h 10µM, Pf growth 96h inconclusive
CC(NC(=O)c1cc([N+](=O)[O-])cc([N+](=O)[O-])c1)C1CC2CCC1C2 (centres undefined)	Pf growth 48h inconclusive, Pf growth 96h inconclusive
Cc1ccc(S(=O)(=O)NCCCCC(NC(=O)OC(C)(C)C)C(=O)O)cc1 (centres undefined) (tested in a mixture with another compound)	AmpC inh detg inconclusive (no result: Pf growth 96h)
CC(C)N(CC#CCC(O)(c1ccccc1)c1ccccc1)CCO	Pf growth 96h inconclusive
Cc1cc(C(=O)OCC(=O)NCc2cccs2)c2ccccc2n1	none
O=C(CCC(=O)N1CCSc2ccccc21)NCc1ccccc1Cl	none (no result: Pf growth 48h, SARS PLP yeast, Pf growth 96h, AmpC inh no detg)
CCOC(=O)c1cc(C)n(CC2CCC(C(=O)Nc3ccc(C)cc3)CC2)c1C (centres undefined)	none (no result: Pf growth 48h, SARS PLP yeast, Pf growth 96h, AmpC inh no detg)
O=S(=O)(NC1c2cccc3cccc(c23)C1N1CCNCC1)c1ccccc1 (centres undefined)	Pf growth 48h inconclusive, Sm TGR inh inconclusive
N#CCC1c2ccccc2CCN1C(=O)Nc1ccc(C(F)(F)F)cc1 (centres undefined)	Pf growth 48h 13.1µM, Pf growth 96h 5.86µM
Cc1occc1-c1nnc(SCC(=O)c2ccccc2)n1CC1CCCO1 (centres undefined)	Pf growth 48h inconclusive, Sm TGR inh 28µM
O=[N+]([O-])c1ccc(C2CCCC/C2=N/OCc2ccccc2F)c([N+](=O)[O-])c1 (centres undefined)	Pf growth 48h inconclusive, Pf growth 96h inconclusive
CCCCn1c(=N)n(CC(O)COc2ccc(C)cc2)c2ccccc21 (centres undefined)	Pf growth 48h 2.3µM, AmpC inh detg inconclusive (no result: Pf growth 96h)
Cc1c(NC(=O)c2ccc(-c3cccc([N+](=O)[O-])c3)o2)c(=O)n(-c2ccccc2)n1C	Pf growth 96h inconclusive
Cc1ccc(N(CC(C)C)S(=O)(=O)c2nnc(NC(=O)c3ccco3)s2)cc1	none (no result: Pf growth 48h, SARS PLP yeast, Pf growth 96h, AmpC inh no detg)
O=C(O)c1cc(-c2ccc(C(F)(F)F)cc2)nc2n[nH]c(-c3ccccc3)c12	none (no result: Pf growth 48h, SARS PLP yeast, Pf growth 96h, AmpC inh no detg)
COCCNC(=O)CCc1nnc(Cc2ccc(-c3ccccc3)cc2)o1	Pf growth 96h 12µM
Cc1ccc(C)c(N2CCN(C(=O)CS(=O)(=O)c3cccc4nsnc34)CC2)c1	none (no result: Pf growth 48h, SARS PLP yeast, Pf growth 96h, AmpC inh no detg)
Cc1ccc(COc2ccsc2C(=O)NNC(N)=S)cc1	none
COC(=O)[C@@]12CCCCN1[C@H](c1ccc(-c3ccc(C(C)=O)cc3)c(OC)c1)[C@@H]1C(=O)N(C)C(=O)[C@@H]12	Pf growth 48h 8.3µM, Pf growth 96h inconclusive, Sm TGR inh inconclusive
Cc1ccc(N(CC(O)COCc2ccco2)S(=O)(=O)c2ccc(C)cc2)cc1 (centres undefined)	Pf growth 96h inconclusive, AmpC inh detg inconclusive, Sm TGR inh 8.9µM
COc1ccc(OC)c(CCNC(=O)c2cnn(-c3ccccc3)c2-n2cccc2)c1	none (no result: Pf growth 48h, SARS PLP yeast, Pf growth 96h, AmpC inh no detg)
O=C(NCCCc1ccncc1)C1CCC(=O)N(Cc2ccc(Cl)cc2)C1 (centres undefined)	Pf growth 96h 10µM, AmpC inh detg inconclusive
Fc1ccc(/C=C\c2nccc3c2[nH]c2ccccc23)cc1	Pf growth 48h inconclusive (no result: Sm TGR inh)

Bioassay records deposited in PubChem BioAssay by National Center for Advancing Translational Sciences (NCATS).
